Bioassay records as filed in PubChem BioAssay.
HCMV antiviral – qHTS Assay for inhibitors of the human cytomegalovirus (HCMV). AID 1259415, 2018. actives 4.5% (n = 410,000). activity change, negative = inhibition, % at 57.5 µM. HFF cells, HCMV-luciferase reporter, 72 h; active compounds read low; in the data active means activity change below about -60%; inconclusive means no clear call, values can overlap the other calls; inactive means above about -39%; further: on the % scale 0 is the no-effect control and ±100 the full control effect
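HFF cells seeded 16 h at 37C, treated with compounds, infected with luciferase-reporter HCMV at MOI 1 PFU/cell; luciferase read at 72 h post infection, normalized to buffer-only and Salinomycin controls.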
CHX counter – Cycloheximide Counterscreen for Small Molecule Inhibitors of Shiga Toxin; cell reporter, cycloheximide protein synthesis inhibition counterscreen; max response, %; actives 12% (n = 300,000); in the data active means max response mostly above about 13%, no sharp cut-off; inactive means mostly below about 14%; further: read at 38.3 µM for the half of the compounds with a filed dose; 0% is about no effect
Pf growth 96h – Primary qHTS for delayed death inhibitors of the malarial parasite plastid, 96 hour incubation; AID 504834, 2011; P. falciparum luciferase reporter growth, 96 h; actives 6.9% (n = 320,000); Potency, µM (top dose mostly 28.7 µM), without a hit: top-dose activity change, negative = inhibition, usual class: inhibitors; further: potency means the concentration at half of the fitted maximal effect; on the % scale 0 is the no-effect control and ±100 the full control effect
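Delayed-death screen, second-generation endpoint: infected erythrocytes, 2% hematocrit, 0.05% parasitemia final; 96 hours at 37 C, 5% CO2; luciferase detection reagent; luminescence decrease equals reduced growth.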
Pf growth 48h – Primary qHTS for delayed death inhibitors of the malarial parasite plastid, 48 hour incubation. P. falciparum luciferase growth in erythrocytes, 48 h. Potency, µM (top dose mostly 28.7 µM), without a hit: top-dose activity change, negative = inhibition, actives largely listed as inhibitors. actives 5.9% (n = 310,000). AID 504832, 2011; further: potency means the concentration at half of the fitted maximal effect; on the % scale 0 is the no-effect control and ±100 the full control effect
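Read-out is firefly luciferase luminescence from an integrated reporter in P. falciparum, so falling signal marks reduced parasite growth. Infected erythrocytes were at 2% hematocrit and 0.1% parasitemia (final) in Albumax-supplemented RPMI 1640.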
Shiga inhibitor – A qHTS for Small Molecule Inhibitors of Shiga Toxin. Vero cells, Shiga toxin protein synthesis inhibition reporter. inhibition, % at 38.7 µM. actives 9.2% (n = 290,000). AID 2315, 2010; in the data active means inhibition mostly above about 28%, no sharp cut-off; inactive means mostly below about 43%; further: 0% is about no effect
The depositor's hits bear a star; ? = inconclusive; . = no result shown; + = active, no number. Most compounds without a hit are left out; they make up all but 20% or so of the library. Unless noted, the call rests on the fitted dose curve; in most records, active means well fitted inhibition curve with a large enough effect; inconclusive means small, poorly fitted or top-dose-only effect, or another doubt; inactive means no such curve, though single readings can be large or run the other way.

SMILES	HCMV antiviral	CHX counter	Pf growth 96h	Pf growth 48h	Shiga inhibitor
CC(/C=C/c1ccccc1)NC(N)=O (centres undefined)	-10	-2	-5%	0%	-4
CCCS(=O)(=O)n1nc(-c2ccc(C)cc2)cc1N	30	15	4.7µM*	.	39
CCOC(=O)c1ccc(NC(=O)Cn2nc(SC)c(S(=O)(=O)c3ccc(Cl)cc3)c2N)cc1	-104*	.	.	.	.
Cc1ccc(-c2cc(C(=O)Nc3cccnc3)[nH]n2)c(O)c1C	-9	39*	-8%	?	100*
CCC[C@@H]1C[C@@H](C(=O)NC(C(C)Cl)[C@H]2O[C@H](SC)[C@H](O)[C@@H](O)[C@H]2O)N(C)C1 (some centres undefined)	-26	-5	0.0033µM*	?	-5
O=C(NCc1ccco1)c1ccc2ccccc2n1	-28	-2	10µM*	8%	-4
CCOc1ccc(/C=N/Nc2nc(C)cs2)c(O)c1	73	49*	-28%	?	58*
O=C(C#Cc1ccccc1)c1ccccc1	-84*	.	.	.	.
Cc1ccc2nc(-c3ccccc3)cc(C(=O)N3CC(C)OC(C)C3)c2c1 (centres undefined)	2	.	?	10µM*	.
Cc1cccc(OCCNC(=O)c2cccc(Oc3ccc(C(F)(F)F)cc3[N+](=O)[O-])c2)c1	-31	1	?	-6%	-2
CCOc1ccc(-n2c(SCc3ccc([N+](=O)[O-])cc3)nnc2-c2ccccc2)cc1	?	-2	4.7µM*	?	-6
CCc1ccc(/C=C2\Oc3cc(OS(C)(=O)=O)ccc3C2=O)cc1	-28	14*	0%	-11%	-7
COc1ccccc1N1CCN(C(=O)c2oc3ccccc3c2C)CC1	26	6	?	?	12
O=C(COc1ccccc1Cl)NCCCNC(=O)c1cccnc1	-12	-4	12%	-3%	-10
Cc1cc(C)n(-c2nnc(C)n2/N=C/c2cc(Br)ccc2OCc2ccccc2)n1	42	20*	7%	4.7µM*	38
CCSc1oc(-c2cccs2)nc1S(=O)(=O)c1ccccc1	-22	8	-17%	-11%	3
CC(=O)N1c2ccc(S(=O)(=O)NCC3CCC(C(=O)N4CCCC(C)C4)CC3)cc2CC1C (centres undefined)	0	-2	1.2µM*	?	-5
O=C(CSc1nc2ccccc2o1)c1ccccc1	-34	47*	-26%	141%	+
COc1ccccc1-c1noc(-c2ccc(NCCc3ccccc3)c([N+](=O)[O-])c2)n1	32	.	.	.	.
CC(C)OCCCn1c(=NC(=O)c2cccs2)c(C#N)cc2c(=O)n3ccccc3nc21	-15	-2	?	?	27
Cc1ccc2nc(-c3ccco3)c(Cc3cccc(F)c3)n2c1	14	.	.	.	.
COc1ccc(S(=O)(=O)N2CCc3ccccc32)cc1C(=O)NC1(C)CCS(=O)(=O)C1 (centres undefined)	0	.	-21%	?	.
CCOC(=O)c1ccc(N=Cc2c(O)c3ccccc3oc2=O)cc1	10	-6	?	19%	-8
O=C(COC(=O)c1cccs1)NCc1ccccc1	-12	25*	?	.	38
CC(C)Oc1cccc(-c2cc(C(=O)N3CCN(S(C)(=O)=O)CC3)c3ccccc3n2)c1	34	37*	?	?	57
SMILES	HCMV antiviral	CHX counter	Pf growth 96h	Pf growth 48h	Shiga inhibitor
COc1ccccc1C(=O)NNC(=O)C1CCN(C(=O)OC(C)(C)C)CC1	6	13	?	31%	-12
c1ccc(Nc2nnc(-c3cccc4ccccc34)o2)cc1	180	36*	144%	91%	54*
COc1cccc(CNC(=O)c2cccc(NC(=O)C3=C(C)OCCS3)c2)c1	5	9	16%	-13%	4
O=C(O)CSCC(=O)Nc1ccc(C2CCCCC2)cc1	-92*	-4	?	?	-22
COc1cccc(/C=N/NC(N)=S)c1OCc1cccc(Cl)c1	?	-4	3.7µM*	12µM*	-2
C[C@H](NC(=O)c1ncn2c1C(=O)N[C@@H](C)C2)c1ccccc1	-21	.	.	.	.
CC(=O)/C(N=Nc1ccc2c(c1)OCO2)=C(\C)O	10	74*	157%	176%	108*
O=C(N/N=C\c1cccs1)c1sccc1-n1cccc1	-40	24	13µM*	?	35
c1ccc2c(N3CCOCC3)nc(-c3ccncc3)nc2c1	87	-2	-14%	9.3µM*	-7
COc1cccc(OCc2nnc(SC)n2C)c1	-7	32*	51%	91%	45
Cc1cc(-c2cc(-c3ccccc3)on2)nc(NC2CCCC2)n1	?	21	?	?	34*
C=CCn1c(=N)c(C(=O)NCCCOC)cc2c(=O)n3cc(C)ccc3nc21	35	-3	7.4µM*	13%	-4
C=CCNC(=O)CSc1nnc(-c2ccncc2)n1CCc1ccccc1	1	-1	12µM*	1%	-10
CC(CCl)n1c(=O)c2ccccc2n1S(C)(=O)=O (centres undefined)	2	.	.	.	.
O=C(O)c1ccc(S(=O)(=O)N2CCCc3ccccc32)cc1	34	-1	-2%	13%	-2
COc1ccc(/C=C/C(=O)c2ccc(C(=O)/C=C/c3ccc(OC)c(OC)c3)cc2)cc1OC	-76*	28*	?	?	20
CC(=O)c1ccc(Nc2nc(-c3cccnc3)cs2)cc1	181	22*	?	69%	20
CC(=O)c1ccc(OCc2cc(C(=O)N(C)CCOc3ccc(C)cc3)no2)cc1	92	47*	18%	10%	81*
CCC1CCCCN1c1nc(-c2ccncc2)nc2ccccc12 (centres undefined)	?	-5	3%	.	-20
CCOc1ccc(-c2cc(C)n3nc(C(=O)Nc4cc(Cl)ccc4O)cc3n2)cc1	3	.	.	.	.
Cc1ccc(-n2ncc3c(SCc4cccnc4)ncnc32)c(C)c1	-84*	13	?	?	13
COc1cc(/C=N/NC(=S)NCCN2CCOCC2)cc(OC)c1O	?	19*	2%	22%	77*
